Laboratory results reported in ChEMBL document CHEMBL1157539, “Thousands of chemical starting points for antimalarial lead identification” (Nature, 2010).

system: Plasmodium falciparum; assay: GSK_TCMDC: Inhibition of Plasmodium falciparum 3D7 in whole red blood cells, using parasite LDH activity as an index of growth. Test compounds present at 2uM; type: functional

First: O=C(CCc1cccnc1)Nc1cccc(-c2ccc(-c3nc4cc(C(F)(F)F)ccc4[nH]3)s2)c1
Second: O=C(Nc1ccc(Cl)cc1)Nc1cccc(-c2cccc(-c3nc4ccccc4[nH]3)c2)c1
The Inhibition of the first is lower: 89% for the first, 100% for the second.

Going from `Cc1cc(O)c2c3c1C(=O)C=C1C3c3c(c(O)cc(O)c3C(=O)C1(C)C)C2=O` (stereo not drawn) to `Cc1cnc(NCC2CCCCC2)nc1NCC(=O)Nc1ccccc1.O=C(O)C(F)(F)F`, the Inhibition falls from 98% to 90%.

system: Plasmodium falciparum; assay: GSK_TCMDC: Inhibition of Plasmodium falciparum Dd2 in whole red blood cells, using parasite LDH activity as an index of growth. Test compounds present at 2uM; type: functional

Going from `O=[N+]([O-])c1cccc(NC(=S)N2CCCN(Cc3ccc(F)cc3F)CC2)c1` to `CN1CCCN(Cc2cccc(-c3ccc(NC(=O)c4ccc(Cl)cc4)cc3)c2)CC1.O=C(O)C(F)(F)F`, the Inhibition falls from 98% to 35%.

Compared with `CCCCOc1ccccc1C(=O)NCc1csc(-c2ccccc2)n1`, `N=C(NCc1ccccc1)Nc1nc(-c2ccc(OCCCn3ccnc3)cc2)cs1` is lower in Inhibition: 91% for the first, 55% for the second.

Going from `CC1(C)OC[C@]2(C)[C@@H](CC[C@]3(C)C4=CC(=O)CCC4CC[C@@H]23)O1` (stereo partly drawn) to `COc1c(C2CCN(CCCCNC(=O)c3cc(-c4ccc(Cl)cc4)oc3C)CC2)ccc2c1CCCC2`, the Inhibition falls from 95% to 27%.

Compared with `CNc1ccc(CNCc2ccc(-c3ccc(-c4nc5cccc(C)c5[nH]4)cc3)cc2)cc1.O=C(O)C(F)(F)F`, `Cc1cccc2nc(-c3ccc(-c4ccc(CNCCc5ccncc5)cc4)cc3)[nH]c12.O=C(O)C(F)(F)F` is higher in Inhibition: 92% for the first, 98% for the second.

Compared with `CC(=O)O.CCC[C@@H]([C@@H](CC1CCCCC1)C(=O)N[C@H](C(=O)Nc1nccc(N)n1)C(C)(C)C)N(O)C=O`, `Cc1cnc(NCC2CCCCC2)nc1NCC(=O)Nc1ccccc1.O=C(O)C(F)(F)F` is lower in Inhibition: 82% for the first, 51% for the second.

Compared with `COc1cc(F)c2nccc([C@@H](O)CN3CCC(NCc4cc5c(cc4F)OCCO5)CC3)c2c1`, `O=C(/C=C/c1ccc(Cl)c(Cl)c1)NCCCCCN1CCC(NC(=O)Nc2ccc(F)cc2F)CC1` is lower in Inhibition: 45% for the first, 23% for the second.

Compared with `O=C(Cc1ccccc1)NC(CCN1CCC(O)(c2cccc(C(F)(F)F)c2)CC1)c1ccc(Cl)c(Cl)c1` (stereo not drawn), `O=C(O)C(F)(F)F.c1ccc2c(c1)CN(Cc1ccsc1)CC1(CCN(Cc3c[nH]c4cnccc34)CC1)O2` is higher in Inhibition: 32% for the first, 75% for the second.

Going from `CC(C)(C)c1ccc(CN2CCC(NC(=O)c3cc(-c4cccc(C(F)(F)F)c4)cs3)C2)cc1.O=C(O)C(F)(F)F` (stereo not drawn) to `NC1CCCN(Cc2cccc(-c3ccc(-c4nc5cc(F)ccc5[nH]4)cc3)c2)C1.O=C(O)C(F)(F)F` (stereo not drawn), the Inhibition rises from 85% to 99%.

First: CCOc1cc(C=NNc2nc(C)cc(-n3nc(C)cc3C)n2)ccc1O
Second: COc1ccc(Nc2ccnc3cc(-c4ccccn4)ccc23)cc1OC.Cl
The Inhibition of the first is higher: 52% for the first, 26% for the second.

Compared with `COc1c(I)cc(Cc2cnc(N)nc2N)cc1I`, `COc1cc(-c2ccc3c(-c4ccc(C(=O)N5CCN(C)CC5)cc4)n[nH]c3n2)cc(OC)c1OC` is higher in Inhibition: 0% for the first, 54% for the second.

First: Cc1cc(C(=O)CSc2nc3ccccc3n2-c2ccccc2)c(C)n1C1CCS(=O)(=O)C1 (stereo not drawn)
Second: Cl.O=C(N[C@@H](Cc1ccccc1)[C@H](O)CNC1CCc2ccccc2C1)c1cc(C2CCCC2)cc(N2CCCC2=O)c1 (stereo partly drawn)
The Inhibition of the first is lower: 0% for the first, 76% for the second.

First: Fc1ccc2[nH]c(-c3ccc(-c4cccc(CN5CCN(CCN6CCOCC6)CC5)c4)cc3)nc2c1.O=C(O)C(F)(F)F
Second: Cn1cncc1CNCc1ccc(-c2cccc(-c3nc4ccccc4[nH]3)c2)cc1.O=C(O)C(F)(F)F
The Inhibition of the first is higher: 100% for the first, 92% for the second.

First: O=C(NCCCCCN1CCC(c2c[nH]c3ccccc23)CC1)c1ccc(Cl)c(Cl)c1
Second: Cc1cc(C2CCN(CCCCNC(=O)c3ccc(-c4ccc(C(F)(F)F)cc4)cc3)CC2)c(C)cc1OCC(N)=O
The Inhibition of the first is lower: 10% for the first, 44% for the second.

Going from `Cc1cccc2nc(-c3cccc(-c4ccc(NC(=O)c5cnccc5C(F)(F)F)cc4)c3)[nH]c12` to `O=C(Nc1ccc(Cl)cc1)Nc1cccc(-c2cccc(-c3nc4ccccc4[nH]3)c2)c1`, the Inhibition rises from 37% to 56%.

Going from `CN(C)Cc1cccc(-c2ccc(NC(=O)c3ccc4c(=O)n(Cc5ccoc5)cnc4c3)cc2)c1` to `COc1ccc(CNC(=O)Nc2cc3cc(-c4ccc(CN(C)C)cc4)ccc3n3c(C)nnc23)cc1`, the Inhibition rises from 9% to 80%.

Compared with `Cl.Nc1c2c(nc3ccc(NC(=O)CCCCCCc4ccccc4)cc13)CCCC2`, `O=C(CCc1cccnc1)Nc1cccc(-c2ccc(-c3nc4cc(C(F)(F)F)ccc4[nH]3)s2)c1` is lower in Inhibition: 90% for the first, 13% for the second.

Compared with `Cc1cccn2c(=O)c3cc(C(=O)NC4CCCCC4)c(=N)n(CCCn4ccnc4)c3nc12`, `Cc1ccc(-c2nnc3c4ccccc4c(C)nn23)cc1S(=O)(=O)N1CCN(CCO)CC1` is higher in Inhibition: 8% for the first, 62% for the second.

Compared with `CN1CCC(C(=O)N(Cc2ccc(-c3ccc(CNCCc4ccc(S(C)(=O)=O)cc4)cn3)cc2)Cc2ccc3c(c2)OCO3)CC1.O=C(O)C(F)(F)F`, `O=C(CCC1CCCC1)N(Cc1ccc(-c2ccc(CNCCc3ccccc3)cc2)cc1)C1CCCNC1.O=C(O)C(F)(F)F` (stereo not drawn) is higher in Inhibition: 51% for the first, 71% for the second.

First: CN(C(=O)/C=C/c1cc(C(F)(F)F)ccc1F)C1CCN(CCCCCNC(=O)/C=C/c2ccc(Cl)c(Cl)c2)C1 (stereo not drawn)
Second: COc1cccc2c(N/N=C/c3ccccc3[N+](=O)[O-])ccnc12
The Inhibition of the first is lower: 1% for the first, 43% for the second.

`Cc1cc(O)c2c3c1C(=O)C=C1C3c3c(c(O)cc(O)c3C(=O)C1(C)C)C2=O` (stereo not drawn) was tested, and the Inhibition was 46%.
